In all, about 5,500 compounds went through this assay and about 2,000 (36%) were called active. Roughly 18% stayed inconclusive and do not appear here. Rule as the data show it: active = normalized growth mostly below about 0.91 (no sharp cut-off); inconclusive = no clear call, values can overlap the other calls; inactive = mostly above about 0.92. Some of the results follow.
Assay: chemical genetic growth profiling, strain panel (AID 1159580);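 also: tested at 20 µM; growth read once vehicle control cultures reached saturation at 30 °C; 1 = growth at the plate median or of vehicle wells; lower values mean less growth of the strain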
Conditions: S. cerevisiae deletion strains, growth OD
[1] = locus YHR030C, strain SLT2, active compounds read low
[2] = locus YHR079C, strain IRE1, active compounds read low
[3] = locus YJL095W, strain BCK1, active compounds read low
[4] = locus YJR066W, strain TOR1, active compounds read low
[5] = locus YLR113W, strain HOG1, active compounds read low
[6] = locus YNL183C, strain NPR1, active compounds read low
[7] = locus YOR231W, strain MKK1, active compounds read low
[8] = locus YPL256C, strain CLN2, active compounds read low

Measured: normalized growth

Cc1c[nH]c2ccccc12
inactive: [1] 0.992 | [2] 0.979 | [3] 0.999 | [4] 0.94 | [5] 0.945 | [6] 0.927 | [7] 1 | [8] 1.02

Cc1ccccc1/C=C/C1=NCCN1
inactive: locus YAL013W, strain DEP1, active compounds read low 0.997 | locus YAL040C, strain CLN3, active compounds read low 1.09 | locus YCL061C, strain MRC1 (second series), active compounds read low 1.01 | locus YDR150W, strain NUM1, active compounds read low 1.02 | locus YDR363W, strain ESC2, active compounds read low 0.999 | locus YER002W, strain NOP16, active compounds read low 1.01 | locus YGR078C, strain PAC10, active compounds read low 0.982 | locus YJR075W, strain HOC1, active compounds read low 0.997 | locus YMR263W, strain SAP30, active compounds read low 0.995 | locus YMR307W, strain GAS1, active compounds read low 0.978 | locus YNL175C, strain NOP13, active compounds read low 1 | locus YNL197C, strain WHI3, active compounds read low 0.993 | locus YNL224C, strain SQS1, active compounds read low 0.991 | locus YOR083W, strain WHI5 (second series), active compounds read low 0.991

Cc1ccccc1/C=C/c1c[nH]c2ccccc12
active: [5] 0.784
inactive: locus YAR019C, strain CDC15, active compounds read low 0.937 | locus YBL105C, strain PKC1, active compounds read low 0.961 | locus YBR135W, strain CKS1, active compounds read low 0.946 | locus YBR136W, strain MEC1, active compounds read low 0.954 | locus YBR160W, strain CDC28, active compounds read low 0.951 | locus YDL017W, strain CDC7, active compounds read low 0.955 | locus YDL028C, strain MPS1, active compounds read low 0.963 | locus YDL101C, strain DUN1, active compounds read low 0.953 | locus YDL108W, strain KIN28, active compounds read low 0.949 | locus YDL132W, strain cdc53, active compounds read low 0.942 | locus YDL214C, strain PRR2, active compounds read low 0.902 | locus YDR052C, strain DBF4, active compounds read low 0.95 | locus YDR054C, strain cdc34, active compounds read low 0.985 | locus YDR226W, strain ADK1, active compounds read low 0.949 | locus YDR477W, strain SNF1, active compounds read low 0.924 | locus YER123W, strain YCK3, active compounds read low 0.855 | locus YER133W, strain GLC7, active compounds read low 0.906 | locus YFL009W, strain cdc4, active compounds read low 0.945 | locus YFL029C, strain CAK1, active compounds read low 0.92 | locus YFR003C, strain YPI1, active compounds read low 0.958 | locus YFR019W, strain FAB1, active compounds read low 0.924 | locus YFR028C, strain CDC14, active compounds read low 0.955 | locus YGR040W, strain KSS1, active compounds read low 0.916 | locus YGR052W, strain FMP48, active compounds read low 0.965 | locus YGR092W, strain DBF2, active compounds read low 0.858 | [1] 0.921 | [2] 0.948 | locus YHR082C, strain KSP1, active compounds read low 0.937 | locus YHR205W, strain SCH9, active compounds read low 0.88 | locus YIL147C, strain SLN1, active compounds read low 0.956 | [3] 0.946 | locus YJL128C, strain PBS2, active compounds read low 0.906 | locus YJL157C, strain FAR1, active compounds read low 0.895 | locus YJR016C, strain ILV3, active compounds read low 0.952 | locus YJR066W, strain TOR1 (second series), active compounds read low 0.882 | [4] 0.955 | locus YKL048C, strain ELM1, active compounds read low 0.948 | locus YKL067W, strain YNK1, active compounds read low 0.91 | locus YKL101W, strain HSL1, active compounds read low 0.94 | locus YKL193C, strain SDS22, active compounds read low 0.948 | locus YKL203C, strain TOR2, active compounds read low 0.989 | locus YLR133W, strain CKI1, active compounds read low 0.931 | locus YLR403W, strain SFP1, active compounds read low 0.893 | locus YML070W, strain DAK1, active compounds read low 0.891 | locus YMR001C, strain CDC5, active compounds read low 0.937 | locus YMR205C, strain PFK2 (second series), active compounds read low 0.934 | locus YMR277W, strain FCP1, active compounds read low 0.959 | locus YNL006W, strain LST8, active compounds read low 0.955 | locus YNL020C, strain ARK1, active compounds read low 0.912 | locus YNL161W, strain CBK1, active compounds read low 0.953 | [6] 0.94 | locus YNL207W, strain RIO2, active compounds read low 0.948 | locus YNL222W, strain SSU72, active compounds read low 0.946 | locus YNL307C, strain MCK1 (second series), active compounds read low 0.941 | locus YOL078W, strain AVO1, active compounds read low 0.946 | locus YOL136C, strain PFK27, active compounds read low 0.887 | locus YOR061W, strain CKA2, active compounds read low 0.895 | locus YOR119C, strain RIO1, active compounds read low 0.943 | [7] 0.923 | locus YOR329C, strain SCD5, active compounds read low 0.961 | locus YPL031C, strain PHO85, active compounds read low 0.914 | locus YPL153C, strain RAD53, active compounds read low 0.931 | locus YPL204W, strain HRR25, active compounds read low 0.941 | locus YPL209C, strain IPL1, active compounds read low 0.95 | [8] 0.91 | locus YPR025C, strain CCL1, active compounds read low 0.955 | locus YPR106W, strain ISR1, active compounds read low 0.964 | locus YPR111W, strain DBF20, active compounds read low 0.952 | strain NNK1, active compounds read low 0.961 | strain TSCII, active compounds read low 0.947

From PubChem BioAssay AID1159580 (chemical genetic matrix, 2015)
